Compound activity from PubChem.
In the library only some 19% were active in any assay of this set; here they are far more common.
TDP1 cell noCPT – qHTS for Inhibitors of human tyrosyl-DNA phosphodiesterase 1 (TDP1): qHTS in cells in absence of CPT | 15% of 420,000 active | DT40 Tdp1-/- hTDP1 cells, no CPT, ATP luminescence, 48 h | Potency, µM (top dose mostly 46.2 µM), hits mostly inhibitors; further: nearly all actives have a fitted effect of over 55% in size
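Readout: luminescence from CellTiter-Glo after 30 min in the dark at RT. Cells: DT40 Tdp1-/- with stable hTDP1, 400/well. Exposure: compounds alone, ≥48 hr, 37 °C.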
DT40 TDP1 CPT – qHTS for Inhibitors of human tyrosyl-DNA phosphodiesterase 1 (TDP1): qHTS in cells in presence of CPT | chicken DT40 Tdp1-/-;hTDP1 cells + 20 nM CPT, ATP luminescence, 48 h | Potency, µM (doses to about 46.2 µM), most hits filed as inhibitors | 12% of 420,000 active | AID 686979, 2013; further: nearly all actives have a fitted effect of over 55% in size
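Cell growth measured by CellTiter-Glo luminescence after a minimum 48 h, 37 C compound exposure with 20 nM CPT in Tdp1-knockout DT40 cells stably expressing hTDP1, seeded 400/well; qHTS titration format.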
IL-1B inflam inh – qHTS for Inhibitors of Inflammasome Signaling: IL-1-beta AlphaLISA Primary Screen | THP-1 LPS/ATP IL-1B secretion, AlphaLISA, 16 h; active compounds read low | activity change, % at 57.5 µM | 4.7% of 360,000 active; in the data active means activity change below about -50%; inconclusive means mostly about -30% to -49%
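THP-1 cells pretreated 1 hr with compounds (up to 57.5 uM final), then stimulated with LPS (250 ng/mL final) plus ATP (1.25 mM final); secreted IL-1B measured by AlphaLISA after 16 hr, decreased signal indicating inhibition.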
HT1080 IDH1KD tx – qHTS for induction of synthetic lethality in tumor cells producing 2HG: qHTS for the HT-1080-IDH1KD cell line; HT-1080 IDH1 knockdown viability, ATP luminescence, 48 h; Potency, µM (titrated, usually from 46.1 µM), hits mostly cytotoxic; 2% of 360,000 active
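IDH1KD HT-1080 cells, 750/well, RPMI + 5% FBS; compound pinned after 2 h settling; 48 h, 37 °C; CellTiter-Glo luminescence; % activity normalised to DMSO and no-cell wells; curves fitted, classed by r2 and efficacy.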
HT1080-NT tox – qHTS for induction of synthetic lethality in tumor cells producing 2HG: qHTS for the HT-1080-NT fibrosarcoma cell line | AID 686970, 2013 | HT-1080-NT fibrosarcoma viability, CellTiter-Glo ATP luminescence, 48 h | 1.6% of 360,000 active | Potency, µM (top dose mostly 46.1 µM), hits mostly cytotoxic;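 further: NT is the 2HG producing partner of a matched IDH1 knockdown line; nearly all actives have a fitted effect of over 55% in size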
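A 48-hour cytotoxicity screen used HT-1080-NT cells plated 2 hours before compound delivery. ATP-based CellTiter-Glo luminescence measured viability, normalized to DMSO and no-cell controls.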
Numbers stand for hits; – = inactive; ? = inconclusive; · = no result shown; [ ] = another dose, or the depositor's remark. Unless noted, the call rests on the fitted dose curve; in most records, active means well fitted curve in the direction sought with a large enough effect; inconclusive means small, poorly fitted or top-dose-only effect, or another doubt; inactive means no such curve, though single readings can be large; an effect the other way counts as inactive or inconclusive.

SMILES	TDP1 cell noCPT	DT40 TDP1 CPT	IL-1B inflam inh	HT1080 IDH1KD tx	HT1080-NT tox
CN(C)S(=O)(=O)N(CC(=O)N1CCN(Cc2ccccc2)CC1)c1ccccc1	–	?	–	–	–
Cc1ccc(-n2c(SCC(=O)N3CCCCC3)nc(O)c(Cc3ccccc3)c2=O)cc1	12µM	?	–	–	–
CCOC(=O)C(C)Oc1cccc2c(=O)n(CC(=O)Nc3ccc4c(c3)OCCO4)ccc12 (centres undefined)	–	–	–	–	–
COc1ccc(C(=O)C(C)OC(=O)c2sc(C)nc2C)cc1 (centres undefined)	–	–	–	–	–
CCC(c1nnnn1-c1ccc2c(c1)OCCO2)N1CCN(c2ccccc2)CC1 (centres undefined)	?	?	–	–	–
CC(C)c1ccc(S(=O)(=O)N2CCN(C(=O)C3CCN(C(=O)c4ccc(F)cc4)CC3)CC2)cc1	–	?	–	–	–
c1ccc(CCNc2cnccn2)cc1	–	–	–	–	–
C#CCn1cc(/C=N/NC(=O)COc2cccc3cccnc23)c2ccccc21	?	?	–	–	–
CCOc1ccccc1C(=O)N/N=C/c1coc2ccc(C)cc2c1=O	?	18µM	–	?	?
CC(C)(C)c1ccc(C(=O)NNC(=O)CCC(=O)Nc2ccccc2)cc1	–	–	–	–	–
COc1ccccc1NS(=O)(=O)c1cc(NC(=O)c2ccccc2F)ccc1N1CCOCC1	13µM	16µM	–	–	–
CC1(C(=O)NS(=O)(=O)c2cccc(C#N)c2)CCN1C(=O)c1ccccc1 (centres undefined)	–	–	–	–	–
Cc1ccc(CC(C)(O)CC(C)(O)Cc2ccc(C)cc2)cc1 (centres undefined)	18µM	21µM	–	–	–
COC(=O)c1cc(NS(=O)(=O)c2ccc(N3CCOCC3)c(N)c2)cc(C(=O)OC)c1	–	–	-54	–	–
COc1ccc(C(=O)N2CCC3(CCN(Cc4cc(C(F)(F)F)cc(C(F)(F)F)c4)CC3)CC2)cc1	?	23µM	·	·	·
Oc1ccc(CCNc2c3ccccc3nc3ccccc23)cc1O	1.46µM	1.16µM	-99.3	?	23.1µM
Cc1ccsc1/C=N\NC(=O)Cn1nnc2ccccc21	18µM	?	–	?	–
CC(C)NC(=O)CS(=O)(=O)c1ccccc1	–	–	–	–	–
Cc1nn(C2CCS(=O)(=O)C2)c(Cl)c1/C=C/C(=O)OCC(N)=O (centres undefined)	–	–	–	–	–
COc1ccc(C)cc1N(C)C(=O)CCc1nc(-c2ccccc2F)no1	?	18.4µM	·	·	·
Cc1ccc(-n2nc3ccc(NC(=O)/C=C/c4ccco4)cc3n2)cc1	?	21µM	–	–	–
COCC(=O)N1CCC2(CCCN(Cc3cc(C(F)(F)F)cc(C(F)(F)F)c3)C2)CC1	?	–	·	·	·
CCOC(=O)c1c(C)[nH]c(C(=O)OCC(O)=C(C#N)c2nc3ccccc3[nH]2)c1C	?	?	–	?	?
CC(C)NC(=O)CCCN1C(=O)CCn2nc(-c3cccn3C)cc21	–	–	·	·	·
Nc1ncnc2c1ncn2C1OC(COP(=O)(O)O)C(O)C1O (centres undefined)	?	?	–	?	7.3µM
SMILES	TDP1 cell noCPT	DT40 TDP1 CPT	IL-1B inflam inh	HT1080 IDH1KD tx	HT1080-NT tox
CC(C)(C)OC(=O)N1CCC(c2c(C(=O)NCC3CCN(C4CCCC4)C3)cnn2-c2cccc(Cl)c2)CC1 (centres undefined)	?	?	-56	18µM	?
N#C/C(=C/c1ccc(O)c([N+](=O)[O-])c1)C(=O)Nc1ccccc1	6.51µM	4.11µM	–	8.2µM	?
CCCc1nnc(SCC(=O)NC2CCCC2)n1CCOC	–	–	–	–	–
Cc1cccc(NC(=S)NC(=O)c2cc(-c3ccccc3)nc3ccccc23)c1	?	20µM	–	–	–
Cc1cccc(N(CC(=O)NCCSCc2ccc(Cl)cc2)S(C)(=O)=O)c1C	26µM	18µM	·	·	·
CCN(CC)C(=O)C1CCN(S(=O)(=O)c2ccc(C3CNC(=O)C3)cc2)CC1 (centres undefined)	–	?	–	–	–
CCOC(=O)c1c(C)n(-c2ccccc2)c2ccc(OC(=O)c3ccccc3)cc12	16.4µM	?	·	·	·
O=C1C(=O)N(Cc2cccnc2)C(c2cccc([N+](=O)[O-])c2)/C1=C(/O)c1ccc2c(c1)OCO2 (centres undefined)	–	–	–	–	–
CC(C)C(=O)Nc1ncc(Cc2ccc(Cl)cc2)s1	?	?	–	?	–
S=c1[nH]nc(-c2ccccn2)n1/N=C/c1ccc(Br)s1	–	–	–	–	–
COC(=O)c1ccccc1S(=O)(=O)N1CCC(C(=O)NCCC2=CCCCC2)CC1	?	?	–	–	–[9.24 µM]
Cc1sc2nc(CSCC(=O)N(CCC#N)c3ccccc3)[nH]c(=O)c2c1C	?	18.4µM	–	–	–
C/C=C/c1ccc(OCC(=O)Nc2cc(OC)c(OC)c(OC)c2)c(OC)c1	12µM	13µM	–	–	–
CCCCCCCCCCCCCCCCn1cc[n+](CC(C)=O)c1	1.3µM	0.65µM	–	–	?
COc1cc(OC)nc(Nc2nc(C(N)Cc3ccc(C(F)(F)F)cc3)cs2)n1 (centres undefined)	?	?	-111	?	18µM
Oc1ccc(NCc2ccc(OCc3ccccc3)cc2)cc1	11.6µM	6.51µM	–	?	23.1µM
Fc1ccc(NC(=S)NC2CCCCC2)c(F)c1F	20.6µM	20.6µM	–	–	?
Cc1cccc(C)c1NC(=O)C(c1ccc(C#N)cc1)n1c(=O)c(-c2ccccc2)nc2ccccc21 (centres undefined)	?	–	-50	–	–
COc1cc(Br)cc(/C=C/c2ccc3cccc(O)c3n2)c1OC	?	?	–	–	–
CN(C)c1ccc(/C=N/N(CCC(=O)NC(C)(C)C)C2=NS(=O)(=O)c3ccccc32)cc1	?	–	–	–	–
